Measured values as given in ChEMBL document CHEMBL3988442, “University of Dundee, Small-Polar-MMV Screening Library” (2021).
For some assays here: Potency and affinity values are given separately.

Key:
Set-up in all cases: scale not given: direction of the effect not stated beside the values
[1] = molecular target: Protein translocase subunit SecA (Escherichia coli (strain K12)) (UniProt P10408); test: Assay to Identify E. coli SecA ATPase Inhibitors; format: functional; conditions: 30 µM
[2] = molecular target: T1, Ubiquitin-activating enzyme e1, putative (Leishmania donovani (strain BPK282A1)) (UniProt E9BSI1); test: Leishmania donovani Ubiquitin Activating Enzyme (LdE1); format: functional; conditions: 30 µM
T1 sequence (whole entry): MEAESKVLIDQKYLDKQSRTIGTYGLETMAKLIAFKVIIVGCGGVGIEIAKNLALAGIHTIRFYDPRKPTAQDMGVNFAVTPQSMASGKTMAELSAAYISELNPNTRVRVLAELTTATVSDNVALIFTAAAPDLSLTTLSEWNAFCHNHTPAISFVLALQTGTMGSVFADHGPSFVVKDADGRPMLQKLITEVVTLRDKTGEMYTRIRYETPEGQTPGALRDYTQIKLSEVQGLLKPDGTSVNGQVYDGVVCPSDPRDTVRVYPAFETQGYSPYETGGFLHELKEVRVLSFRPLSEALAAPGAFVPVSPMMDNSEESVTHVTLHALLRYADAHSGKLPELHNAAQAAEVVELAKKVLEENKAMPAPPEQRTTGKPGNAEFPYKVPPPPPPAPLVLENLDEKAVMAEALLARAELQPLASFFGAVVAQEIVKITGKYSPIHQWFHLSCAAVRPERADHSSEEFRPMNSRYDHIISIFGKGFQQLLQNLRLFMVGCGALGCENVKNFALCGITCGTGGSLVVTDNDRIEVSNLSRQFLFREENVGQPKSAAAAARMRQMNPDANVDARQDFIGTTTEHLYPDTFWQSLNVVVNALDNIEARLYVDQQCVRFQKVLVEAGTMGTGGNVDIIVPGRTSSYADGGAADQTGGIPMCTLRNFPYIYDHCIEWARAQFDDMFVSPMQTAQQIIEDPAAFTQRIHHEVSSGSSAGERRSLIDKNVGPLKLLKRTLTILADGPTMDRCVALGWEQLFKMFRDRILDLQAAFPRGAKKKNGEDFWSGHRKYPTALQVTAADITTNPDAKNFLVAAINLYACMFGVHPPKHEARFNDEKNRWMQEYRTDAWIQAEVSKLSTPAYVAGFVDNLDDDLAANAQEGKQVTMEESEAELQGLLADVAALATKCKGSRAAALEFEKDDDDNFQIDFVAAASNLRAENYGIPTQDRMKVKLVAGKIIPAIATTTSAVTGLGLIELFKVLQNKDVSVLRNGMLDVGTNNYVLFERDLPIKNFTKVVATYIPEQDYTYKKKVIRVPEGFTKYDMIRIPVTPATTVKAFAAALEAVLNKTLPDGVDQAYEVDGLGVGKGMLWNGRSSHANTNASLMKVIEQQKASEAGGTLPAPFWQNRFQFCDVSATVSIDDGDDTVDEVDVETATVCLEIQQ

[3] = molecular target: AMP-activated protein kinase, AMPK (Homo sapiens) (UniProt P54646+O43741+P54619+Q9UGJ0+Q9Y478+Q13131+Q9UGI9); test: AMP-dependent Kinase enzyme assay. An in vitro enzyme assay that detects ADP turnover that is directly proportional to AMPK activity. This uses naive AMPK that is activated during the assay with MK-8722; format: functional; conditions: 30 µM
[4] = molecular target: Sialic acid-binding Ig-like lectin 9 (Homo sapiens) (UniProt Q9Y336); test: Hs-Siglec9 ALPHAscreen SOP 20170721; conditions: 10 µM
Chain of Sialic acid-binding Ig-like lectin 9 (Homo sapiens) (Q9Y336 whole entry): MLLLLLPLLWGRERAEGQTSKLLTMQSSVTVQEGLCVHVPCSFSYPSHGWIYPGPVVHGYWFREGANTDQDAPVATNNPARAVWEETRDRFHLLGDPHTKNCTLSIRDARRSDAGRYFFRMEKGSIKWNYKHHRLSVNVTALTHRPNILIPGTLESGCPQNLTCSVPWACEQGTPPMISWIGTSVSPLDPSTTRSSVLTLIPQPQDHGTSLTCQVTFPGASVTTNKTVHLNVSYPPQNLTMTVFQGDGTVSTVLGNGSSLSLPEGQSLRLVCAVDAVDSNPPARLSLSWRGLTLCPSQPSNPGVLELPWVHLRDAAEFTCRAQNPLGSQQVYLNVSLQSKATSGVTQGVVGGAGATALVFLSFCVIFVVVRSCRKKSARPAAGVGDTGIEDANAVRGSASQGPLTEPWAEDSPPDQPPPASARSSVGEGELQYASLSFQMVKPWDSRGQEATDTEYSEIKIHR

Trypanosoma cruzi = test: Trypanosoma cruzi phosphomannomutase and mannose-1-phosphate guanylyltransferase assay; format: functional; conditions: 10 µM
[5] = molecular target: T2, Arginase-2, mitochondrial (Homo sapiens) (UniProt P78540); test: in vitro enzyme assay to detect the production of urea directly proportional to the activity of Arginase II; format: functional; conditions: 33.3 µM; also: in the data most compounds retested in dose-response had high values
T2 sequence (whole entry): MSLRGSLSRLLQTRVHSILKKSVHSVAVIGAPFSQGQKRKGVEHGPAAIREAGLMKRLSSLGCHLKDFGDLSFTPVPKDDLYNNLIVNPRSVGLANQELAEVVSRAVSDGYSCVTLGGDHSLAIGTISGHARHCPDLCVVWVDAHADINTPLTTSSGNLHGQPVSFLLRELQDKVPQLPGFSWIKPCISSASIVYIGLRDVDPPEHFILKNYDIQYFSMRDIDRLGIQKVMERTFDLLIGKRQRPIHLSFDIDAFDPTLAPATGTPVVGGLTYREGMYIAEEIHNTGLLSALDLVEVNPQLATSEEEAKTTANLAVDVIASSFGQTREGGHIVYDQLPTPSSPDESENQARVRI

[6] = molecular target: T3, Proteasome subunit beta (Trypanosoma cruzi) (UniProt O96673); test: Trypanosoma cruzi proteasome chymotrypsin-like activity (TcProtChymo) assay.; also: in the data most compounds retested in dose-response had high values; format: functional; conditions: 9.37 µM
T3 sequence (whole entry): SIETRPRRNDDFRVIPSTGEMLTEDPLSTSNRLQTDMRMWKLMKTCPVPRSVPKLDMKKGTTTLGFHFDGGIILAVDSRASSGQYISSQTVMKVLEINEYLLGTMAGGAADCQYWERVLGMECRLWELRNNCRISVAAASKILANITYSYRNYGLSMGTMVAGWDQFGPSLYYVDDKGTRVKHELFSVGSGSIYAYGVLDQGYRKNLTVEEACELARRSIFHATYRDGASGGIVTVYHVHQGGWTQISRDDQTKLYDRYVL

Homo sapiens = organism: Homo sapiens; test: To identify inhibition of the IFN signalling (Jak-Stat) pathway via expression of an eGFP reporter gene under the control of an IFN-stimulated response element (ISRE) containing MxA promoter.; format: functional; conditions: 30 µM
[7] = molecular target: T4, Tyrosyl-tRNA synthetase, putative (Trypanosoma cruzi (strain CL Brener)) (UniProt Q4DSP6); test: Trypanosoma cruzi tyrosyl tRNA synthetase (TcYRS) _High Tyrosine SOP; format: functional; conditions: 30 µM; also: in the data most compounds retested in dose-response had high values
T4 sequence (whole entry): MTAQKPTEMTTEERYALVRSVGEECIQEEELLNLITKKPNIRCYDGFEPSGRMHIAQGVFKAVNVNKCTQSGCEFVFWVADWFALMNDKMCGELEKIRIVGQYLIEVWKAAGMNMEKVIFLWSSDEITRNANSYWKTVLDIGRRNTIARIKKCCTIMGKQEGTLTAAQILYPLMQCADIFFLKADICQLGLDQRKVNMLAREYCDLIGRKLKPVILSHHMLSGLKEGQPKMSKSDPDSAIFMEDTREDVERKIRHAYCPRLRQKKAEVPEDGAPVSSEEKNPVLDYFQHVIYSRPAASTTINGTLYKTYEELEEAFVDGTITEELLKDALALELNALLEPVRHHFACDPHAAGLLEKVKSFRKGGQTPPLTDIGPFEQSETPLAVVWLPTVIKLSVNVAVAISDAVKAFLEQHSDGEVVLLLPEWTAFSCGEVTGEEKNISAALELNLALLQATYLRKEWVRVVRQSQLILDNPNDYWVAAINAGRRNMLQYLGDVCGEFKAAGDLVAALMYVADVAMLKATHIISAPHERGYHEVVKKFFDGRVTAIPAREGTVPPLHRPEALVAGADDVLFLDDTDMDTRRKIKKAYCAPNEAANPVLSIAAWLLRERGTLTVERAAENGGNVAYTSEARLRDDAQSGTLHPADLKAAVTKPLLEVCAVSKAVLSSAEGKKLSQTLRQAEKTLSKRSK

[8] = molecular target: T4, Tyrosyl-tRNA synthetase, putative (Trypanosoma cruzi (strain CL Brener)); test: Trypanosoma cruzi tyrosyl tRNA synthetase (TcYRS) SOP; format: functional; conditions: 30 µM
[9] = molecular target: Chromo domain-containing protein 1 (Saccharomyces cerevisiae (strain ATCC 204508 / S288c) (Baker's yeast)) (UniProt P32657); test: ScCHD-1 Enzyme Inhibition Assay; format: functional; conditions: 30 µM; also: in the data most compounds retested in dose-response had high values
Chain of Chromo domain-containing protein 1 (Saccharomyces cerevisiae (strain ATCC 204508 / S288c) (Baker's yeast)) (P32657 whole entry, the tested form may be a part): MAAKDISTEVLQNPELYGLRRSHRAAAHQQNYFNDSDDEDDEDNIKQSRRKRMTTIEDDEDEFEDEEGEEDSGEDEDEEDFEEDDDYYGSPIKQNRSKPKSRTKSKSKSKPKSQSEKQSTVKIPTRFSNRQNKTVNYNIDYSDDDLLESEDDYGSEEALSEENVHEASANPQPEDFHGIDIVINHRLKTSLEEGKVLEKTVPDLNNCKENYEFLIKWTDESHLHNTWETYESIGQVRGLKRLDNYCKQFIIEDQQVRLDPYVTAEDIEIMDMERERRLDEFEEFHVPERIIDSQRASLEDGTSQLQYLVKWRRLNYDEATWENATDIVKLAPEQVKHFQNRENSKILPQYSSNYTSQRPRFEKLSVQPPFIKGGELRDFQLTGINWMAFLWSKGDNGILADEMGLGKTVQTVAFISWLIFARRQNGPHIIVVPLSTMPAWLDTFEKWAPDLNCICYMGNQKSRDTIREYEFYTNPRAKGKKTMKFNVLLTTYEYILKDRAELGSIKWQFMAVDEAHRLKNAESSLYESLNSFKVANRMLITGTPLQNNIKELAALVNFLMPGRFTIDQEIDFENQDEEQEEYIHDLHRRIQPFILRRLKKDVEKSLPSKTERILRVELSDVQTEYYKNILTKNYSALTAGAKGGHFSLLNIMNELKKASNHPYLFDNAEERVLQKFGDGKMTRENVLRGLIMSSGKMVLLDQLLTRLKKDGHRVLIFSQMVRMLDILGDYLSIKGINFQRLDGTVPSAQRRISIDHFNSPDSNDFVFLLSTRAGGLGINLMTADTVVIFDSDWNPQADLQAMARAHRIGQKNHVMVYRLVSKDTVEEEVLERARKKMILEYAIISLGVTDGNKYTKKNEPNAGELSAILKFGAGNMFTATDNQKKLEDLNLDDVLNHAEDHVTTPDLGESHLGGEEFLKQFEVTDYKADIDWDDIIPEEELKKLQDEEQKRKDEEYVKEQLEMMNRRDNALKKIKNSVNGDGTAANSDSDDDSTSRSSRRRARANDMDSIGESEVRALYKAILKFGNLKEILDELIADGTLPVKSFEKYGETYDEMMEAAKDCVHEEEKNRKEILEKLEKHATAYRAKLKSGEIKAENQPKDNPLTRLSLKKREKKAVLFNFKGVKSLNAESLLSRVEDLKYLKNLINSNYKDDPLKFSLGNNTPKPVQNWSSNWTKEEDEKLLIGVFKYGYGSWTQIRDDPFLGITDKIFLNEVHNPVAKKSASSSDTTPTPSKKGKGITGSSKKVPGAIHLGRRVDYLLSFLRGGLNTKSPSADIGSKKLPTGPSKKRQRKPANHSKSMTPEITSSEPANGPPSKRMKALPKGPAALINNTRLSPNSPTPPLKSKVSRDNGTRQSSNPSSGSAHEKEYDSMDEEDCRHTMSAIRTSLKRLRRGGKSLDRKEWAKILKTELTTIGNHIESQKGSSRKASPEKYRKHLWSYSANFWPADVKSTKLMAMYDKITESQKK

Chain of Protein translocase subunit SecA (Escherichia coli (strain K12)) (P10408 whole entry): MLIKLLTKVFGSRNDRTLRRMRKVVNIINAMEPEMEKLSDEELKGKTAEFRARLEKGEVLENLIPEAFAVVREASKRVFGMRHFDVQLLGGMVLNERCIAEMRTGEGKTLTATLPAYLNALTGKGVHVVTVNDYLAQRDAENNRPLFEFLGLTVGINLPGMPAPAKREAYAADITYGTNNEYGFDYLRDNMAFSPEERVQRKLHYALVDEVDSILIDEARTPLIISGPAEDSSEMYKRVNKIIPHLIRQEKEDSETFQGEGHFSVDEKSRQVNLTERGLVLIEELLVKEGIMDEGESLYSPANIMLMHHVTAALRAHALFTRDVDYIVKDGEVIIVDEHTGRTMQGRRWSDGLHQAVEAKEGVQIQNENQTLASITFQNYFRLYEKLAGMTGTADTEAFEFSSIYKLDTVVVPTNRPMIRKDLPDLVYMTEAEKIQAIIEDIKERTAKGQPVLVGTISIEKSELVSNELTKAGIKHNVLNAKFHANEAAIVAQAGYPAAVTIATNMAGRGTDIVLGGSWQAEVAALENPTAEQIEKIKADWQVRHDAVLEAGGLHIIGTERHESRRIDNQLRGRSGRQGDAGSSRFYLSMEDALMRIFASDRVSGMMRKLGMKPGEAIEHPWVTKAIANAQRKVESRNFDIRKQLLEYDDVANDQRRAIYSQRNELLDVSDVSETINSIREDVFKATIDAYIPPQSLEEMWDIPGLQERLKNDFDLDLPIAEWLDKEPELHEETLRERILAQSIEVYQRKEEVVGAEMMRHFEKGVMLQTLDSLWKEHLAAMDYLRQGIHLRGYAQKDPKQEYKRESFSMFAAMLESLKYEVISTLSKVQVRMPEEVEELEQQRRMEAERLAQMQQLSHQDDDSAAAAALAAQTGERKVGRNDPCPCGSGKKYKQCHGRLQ

Compound	Percent Effect [1] [%]	Percent Effect [2] [%]	Percent Effect [3] [%]	Percent Effect [4] [%]	Percent Effect (Trypanosoma cruzi) [%]	Percent Effect [5] [%]	Percent Effect [6] [%]	Percent Effect (Homo sapiens) [%]	Percent Effect [7] [%]	Percent Effect [8] [%]	Percent Effect [9] [%]
CN(C)c1ncc(CN2CCOC(C(=O)Nc3ccccc3)C2)cn1 (configuration not stated)	-0.531	16	2.21	-8.34	2.36	71.6	18.6	23.5	3.19	14.1	-7.74
Cc1cccc(C)c1OCCC(=O)N1CCC(c2nncn2C)CC1	-6.09	23.4	3.3	8.75	6.74	-2.49	6.76	4.85	6.8	21.9	-8.79
COc1c(C2CCCN2CC(=O)Nc2cc(C)no2)c(C)nn1C (configuration not stated)	-5.41	13.5	-3.77	4.82	-4.74	-2.03	6.82	0.794	5.94	11	3.98
CN(CC(=O)N1CCC(C(O)c2ccccc2)CC1)c1cnccn1 (configuration not stated)	-0.515	10.8	-0.406	9.65	-0.279	-2.77	8.62	13.4	5.94	23.2	-7.9
Cc1nccc(-c2cccc(NCC(=O)N3CCc4sccc4C3)c2)n1	-1.56	2.63	49.8	-3.82	4.76	-1.8	6.68	-23.6	11.3	30.9	-8.23
Cn1ccc2ccnc(CC3CN(C(=O)C4CCC(F)(F)CC4)C3)c21	-2.7	6.76	5.92	5.61	-0.395	-0.696	9.05	1.45	6.45	14.3	-12.4
Cc1c[nH]c(CN(C)C(=O)C2CC(=O)N(Cc3ccncc3)C2)n1 (configuration not stated)	-3.45	5.41	-2.63	-5.87	-5.77	-1.24	8.33	0.971	-1.07	1.24	-4.02
CS(=O)(=O)c1ccc(NC(=O)N2CCc3sccc3C2)cn1	-2.17	10.8	4.69	-4.04	-3.71	1.67	18.3	63.4	5.94	11	13.6
COC(=O)CCC(=O)N1CCc2[nH]nc(-c3ccc(F)c(F)c3)c2C1	-3.6	0	8.72	-7.28	-3.81	1.24	-3.35	9.05	2.15	8.64	-0.244
CN1CCCC1CNC(=O)CCCOCc1ccccc1 (configuration not stated)	-4.32	2.63	1.84	9.93	2.44	2.3	-4.01	-1.82	5.39	7.32	6
Cc1cnn(CC2CCCN2CCc2nc3ccccc3c(=O)[nH]2)c1 (configuration not stated)	-3.81	10.1	-7.83	11.2	6.89	4.56	-1.06	15.8	3.45	16.5	-5.27
CCNC(=O)NC(=O)CSC(C)c1ccccc1F (configuration not stated)	-2.26	0	-7.52	16.2	3.8	16.7	11.3	-1.43	3.83	25.9	-6.89
Cc1ccoc1C(=O)NC1CCN(Cc2cccc3c2OCCO3)CC1	-5.22	16.5	-78.8	6.72	3.38	-5.38	13.9	8.82	13.5	25.3	-24.5
COCCCNC(=O)CN(C)C(=O)c1cc(C)sc1C	-3.23	-359	0.833	1.88	-4.55	-1.66	4.67	14.8	5.94	15.8	-1.76
CC(NC(=O)NCCn1ccnc1)c1ccc2c(c1)NC(=O)CO2 (configuration not stated)	-4.14	10.1	1.48	0.18	-7.65	-1.52	-0.409	17.8	0.493	13.9	-1.54
CNS(=O)(=O)CCCN1CCCC1c1cc(C)on1 (configuration not stated)	-2.37	0	1.65	-3.19	-3.68	-1.52	4.5	13.8	0.493	-3.8	0.192
CCN(CC)CCNc1ncc(-c2cc(C)no2)c(-c2ccoc2C)n1	-7.13	20.3	6.82	3.2	2.77	-3.94	8.74	0.0946	5.38	14.3	-20.7
CC1(C)CN(C(=O)NCCc2ccn(-c3ccccc3)n2)CCO1	-4.22	-2.6	8.97	11.9	1.47	4	2.02	8.51	2.86	7.06	-12.9
CCCc1n[nH]c(C2CN(CCn3cccn3)CCO2)n1 (configuration not stated)	-6.25	-4.17	-1.07	-3.33	2.04	2.21	11.9	-12.6	2.1	0	-1.2
Cc1nn(C)c(C)c1CC(=O)N1CCCC(n2ccnc2)C1 (configuration not stated)	-1.6	-5.26	-1.17	-5.34	-3.27	1.8	-0.592	-1.26	1.48	-1.24	-1.5
O=C(CC1CC1)N1CCn2cc(Cn3cncn3)nc2C1	-2.33	10.4	4.72	3.11	-4.04	-13.6	10.8	2.39	3.17	11.5	-6.64
CCC(CNC(=O)c1ccc(=O)[nH]n1)N1CCc2ccccc2C1 (configuration not stated)	0.395	13.5	-10.4	10.4	3.48	11.4	17.9	2.58	7.94	12.2	-3.16
